ChEMBL document CHEMBL3988442, “University of Dundee, Small-Polar-MMV Screening Library” (2021)

The compounds below were run against AMP-activated protein kinase, AMPK (Homo sapiens) (UniProt P54646+O43741+P54619+Q9UGJ0+Q9Y478+Q13131+Q9UGI9) (assay: AMP-dependent Kinase enzyme assay. An in vitro enzyme assay that detects ADP turnover that is directly proportional to AMPK activity. This uses naive AMPK that is activated during the assay with MK-8722). Conditions: 30 µM.
Type: functional
Parameters: scale not given: direction of the effect not stated beside the values

Structure (SMILES)	Percent Effect
CCC(C)c1csc(NC(=O)Cc2csc(-c3nnc[nH]3)n2)n1 (centres undefined)	10.5%
CC(C)c1ocnc1C(=O)Nc1cccc(Cn2ccccc2=O)c1	8.27%
O=C(NCC1CCS(=O)(=O)C1)N(Cc1ccncc1)C1CC1 (centres undefined)	-5.47%
COCCN(Cc1ccccc1)C(=O)c1cnn(C)c1C	2.02%
Cc1ccc(-c2ccccc2CC2(C(=O)NC(C)C)CCCNC2)cc1 (centres undefined)	6.43%
CCC[C@H]1CN(Cc2cc(C#N)n(C)c2C)C[C@@H]1N(C)C	2.21%
Cc1nn(C)c(C)c1C1CCCN1C(=O)c1cc(C(N)=O)cs1 (centres undefined)	-0.756%
CC(C)Cn1ncc(C(=O)O)c1C1CC1	5.05%
Cc1c(CN2CCc3[nH]cnc3C2C(=O)O)[nH]c2ccc(F)cc12 (centres undefined)	3.73%
O=C(NCC(O)c1cccc(F)c1)C1CCN(C(=O)C2CCC2)CC1 (centres undefined)	-3.62%
CN(Cc1ccsc1)C(=O)c1nc(N2CCCC2)ncc1Cl	-1.6%
COCc1cccc(NCc2cccnc2)c1	0.23%
CCNC(=O)c1ccc(NC2CCOC3(CCCCC3)C2)nn1 (centres undefined)	3.88%
c1cn(Cc2ccc(N3CCCN(C4CCCC4)CC3)nc2)cn1	11.7%
CC1(C)O[C@@](C)([C@H]2CC3(CCN(c4ncccn4)CC3)CO2)CC[C@@H]1O	7.88%
CN(C)c1ccc(C(=O)Nc2ccn(CCc3ccncc3)n2)cn1	14.4%
Cc1cc(C)n(CCN(C)c2ccc(-c3nc(C4CC4)no3)cn2)n1	5.62%
Cc1nnc(CN(C)CC(=O)N2CCCC(C)CC2)n1C (centres undefined)	0.221%
Cc1cc(CNCC2CNc3ccnn3C2)no1 (centres undefined)	-2.57%
CC(C)(C)c1ccc(C(=O)C2CCCN(C(=O)CNS(C)(=O)=O)C2)cc1 (centres undefined)	0.896%

Structure (SMILES)	Percent Effect
Cn1ccnc1C(O)c1ccccc1N1CCN(CC2CCCC2)CC1 (centres undefined)	16.2%
CS(=O)(=O)NCCN1CCSCC1c1ccc(Cl)cc1 (centres undefined)	1.33%
COc1c(F)cc(-c2cccc3c2OC(CN)C3)cc1F (centres undefined)	-4.2%
CCOCCCNCc1cc(O)c2cc(C)ccc2n1	-9.04%
CCN1CCCC(NC(=O)c2ccc(C)[nH]c2=O)C1 (centres undefined)	-5.78%
FC(F)(F)c1cccc(OC2CCN(Cc3c[nH]cn3)CC2)c1	18%
CC(C(N)=O)N1CCN(c2ncc(Cl)cn2)CC1 (centres undefined)	-1.99%
Cc1[nH]ccc1C(=O)N1CCCC(c2ccc(C(=O)O)cc2)C1 (centres undefined)	-0.307%
COc1cc(F)c(NCc2nc3ccccc3n2C)cc1OC	-46.6%
Cc1nc(CN2CCOCC2c2[nH]ncc2C)cs1 (centres undefined)	12.1%
Cn1cc(C(=O)NCCc2ccc(OC3CCCC3)cc2)ccc1=O	0.292%
CC(C)c1noc(C(C)N2CCC(c3nc4ccccc4o3)CC2)n1 (centres undefined)	0.506%
CC(C)c1nn(C)cc1CNCc1ccnc(N(C)C)c1	-4.28%
CN(C)c1cccc(C(=O)Nc2cnn(Cc3ccccn3)c2)c1	-43.1%
CCN(CC)c1ncccc1CNCc1cc2ccccc2s1	-4.57%
Cn1c(N)nnc1SCc1c(F)cccc1Br	4.93%
COc1cccc(CCC(=O)Nc2c(C)nn(C)c2C)c1OC	15.8%
CCn1nc(C)c(C(C)Nc2cc(C3CCNCC3)nc(C)n2)c1C (centres undefined)	0.304%
COc1c(CNCC(=O)N2CCN(C)CC2)c(C(C)C)nn1C	-12.4%
